Source: PubChem BioAssay (EPA / NIEHS)
Results filed as inconclusive are left out. Active and inactive are the calls of the source. Rule for the calls: active = hit-call score of the fitted dose curve at least 0.9, where 1 is the maximum; inconclusive = response in the unintended direction; inactive = score below 0.9.

Columns and labels:
[1] = biological target: rat Adrenergic Receptor, Alpha 2 (Adra2), Non-selective Binding, Adra2a (gene 25083) (UniProt P22909); assay: NVS_GPCR_rAdra2_NonSelective: NovaScreen (NVS) G Protein-Coupled Receptor Assay for rat Adrenergic Receptor, Alpha 2 (Adra2), Non-selective Binding (AID 2283299)
rat Adrenergic Receptor, Alpha 2 (Adra2), Non-selective Binding, Adra2a (gene 25083), sequence (P22909 whole entry, looked up): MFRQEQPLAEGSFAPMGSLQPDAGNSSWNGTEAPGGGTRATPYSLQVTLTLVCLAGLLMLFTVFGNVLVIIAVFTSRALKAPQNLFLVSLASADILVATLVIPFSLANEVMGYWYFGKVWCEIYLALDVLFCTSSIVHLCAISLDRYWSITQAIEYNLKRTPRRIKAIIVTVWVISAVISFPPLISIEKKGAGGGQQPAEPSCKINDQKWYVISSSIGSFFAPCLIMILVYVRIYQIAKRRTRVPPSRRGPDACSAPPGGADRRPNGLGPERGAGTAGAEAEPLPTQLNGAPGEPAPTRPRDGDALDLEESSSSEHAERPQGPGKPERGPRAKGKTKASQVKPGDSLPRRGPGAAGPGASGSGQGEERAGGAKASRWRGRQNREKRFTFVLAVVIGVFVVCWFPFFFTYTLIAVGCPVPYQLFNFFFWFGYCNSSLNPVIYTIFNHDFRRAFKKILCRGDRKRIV
Procedure, shortened: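 Filter-based scintillation counting of radioligand binding to rat cortical membrane receptors, measured 1.25 hours post-dosing; loss of signal versus DMSO indicates displacement. Initial single-concentration duplicate at 25 uM, then concentration series.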

[2] = biological target: rat Histamine Receptor (H3), Hrh3 (gene 85268) (UniProt Q9QYN8); assay: NVS_GPCR_rH3: NovaScreen (NVS) G Protein-Coupled Receptor Assay for rat Histamine Receptor (H3) (AID 2283303)
Procedure, shortened: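 Filter-binding radioligand competition on rat forebrain membranes, 1 h incubation; compounds screened at 25 µM in duplicate and followed in concentration series to 50 µM, loss of bound signal vs DMSO.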

Adra2b (gene 24174) = Adra2b (gene 24174) (UniProt P19328); assay: NVS_GPCR_rmAdra2B: NovaScreen (NVS) G Protein-Coupled Receptor Assay for hybird cells Adrenergic, Alpha 2B Receptor (Adra2B) (AID 2283306)
Adra2b (gene 24174), sequence (P19328 whole entry, looked up): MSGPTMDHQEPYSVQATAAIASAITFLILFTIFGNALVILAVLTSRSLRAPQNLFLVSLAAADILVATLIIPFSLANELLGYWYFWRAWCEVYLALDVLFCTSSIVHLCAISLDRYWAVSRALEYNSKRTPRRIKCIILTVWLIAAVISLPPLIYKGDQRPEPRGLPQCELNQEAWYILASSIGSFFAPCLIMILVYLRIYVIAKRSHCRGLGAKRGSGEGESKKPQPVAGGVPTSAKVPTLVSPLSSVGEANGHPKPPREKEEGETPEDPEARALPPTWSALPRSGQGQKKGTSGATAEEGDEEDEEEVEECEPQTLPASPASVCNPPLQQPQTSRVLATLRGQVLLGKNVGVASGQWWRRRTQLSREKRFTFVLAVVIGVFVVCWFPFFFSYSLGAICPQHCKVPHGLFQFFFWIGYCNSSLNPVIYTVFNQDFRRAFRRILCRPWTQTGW
Procedure, shortened: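 Compounds screened first at 25 uM in duplicate, with actives followed up in concentration-response; specific radioligand displacement from hybrid neuroglioma/blastoma cell membrane preparations measured by filter scintillation counting after 1 h, normalized to DMSO.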

[3] = biological target: rat Neurokinin-1 Receptor (NK1), Tacr1 (gene 24807) (UniProt P14600); assay: NVS_GPCR_rNK1: NovaScreen (NVS) G Protein-Coupled Receptor Assay for rat Neurokinin-1 Receptor (NK1) (AID 2283309)
rat Neurokinin-1 Receptor (NK1), Tacr1 (gene 24807), sequence (P14600 whole entry, looked up): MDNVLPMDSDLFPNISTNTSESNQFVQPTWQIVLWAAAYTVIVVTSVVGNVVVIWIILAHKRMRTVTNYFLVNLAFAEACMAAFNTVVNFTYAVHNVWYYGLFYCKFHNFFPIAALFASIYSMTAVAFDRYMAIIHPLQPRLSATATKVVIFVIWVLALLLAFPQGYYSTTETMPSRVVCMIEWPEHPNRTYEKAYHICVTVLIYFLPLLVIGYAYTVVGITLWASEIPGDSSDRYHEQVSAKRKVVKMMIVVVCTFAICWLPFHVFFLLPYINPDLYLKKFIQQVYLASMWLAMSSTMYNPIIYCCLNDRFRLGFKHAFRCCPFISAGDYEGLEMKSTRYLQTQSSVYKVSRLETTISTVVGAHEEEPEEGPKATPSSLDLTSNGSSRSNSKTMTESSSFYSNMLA
Description: (§1) NVS_GPCR_rNK1 is a biochemical, single-readout assay that uses extracted gene-proteins from Rat submaxillary gland membranes in a tissue-based cell-free assay. Measurements were taken 1 hour after chemical dosing in a 48-well plate.NVS_GPCR_rNK1 is one of one assay component(s) measured or calculated from the NVS_GPCR_rNK1 assay. It is designed to make measurements of radioligand binding, a form of binding reporter, as detected with scintillation counting signals by Filter-based radiodetection technology.Data from the assay component NVS_GPCR_rNK1 was analyzed into 1 assay endpoint. This assay endpoint, NVS_GPCR_rNK1, was analyzed in the positive analysis fitting direction relative to DMSO as the negative control and baseline of activity. Using a type of binding reporter, loss-of-signal activity can be used to understand changes in the binding as they relate to the gene Tacr1. Furthermore, this assay endpoint can be referred to as a primary readout, because the performed assay has only produced 1 assay endpoint. To generalize the intended target to other relatable targets, this assay endpoint is annotated to the gpcr intended target family, where the subfamily is rhodopsin-like receptor.
Binding assays used specific radioligands (tritiated, iodinated) with non-radioactive competitive displacement ligands in agonist or antagonist protocols (as indicated) and various reference compounds and inhibitors to titrate specific binding to receptors and transporters. Most enzyme assays (CYPs, kinases, phosphatases, proteases, HDACs) used recombinant protein and specific substrates (fluorescence mostly, some colorimetric and radioactive) and inhibitors, followed by a biochemical separation of substrate and product. All assays for the biochemical HTS were initially run in duplicate at a single concentration (10 uM for CYP450 assays and 25 uM for all others). […] Each assay was run with positive and negative controls, and concurrent controls on every plate. […]

[4] = biological target: rat Opioid Receptor, Non-selective Sodium (Na+) Binding, Oprm1 (gene 25601) (UniProt P33535); assay: NVS_GPCR_rOpiate_NonSelectiveNa: NovaScreen (NVS) G Protein-Coupled Receptor Assay for rat Opioid Receptor, Non-selective Sodium (Na+) Binding (AID 2283311)
rat Opioid Receptor, Non-selective Sodium (Na+) Binding, Oprm1 (gene 25601), sequence (P33535 whole entry, looked up): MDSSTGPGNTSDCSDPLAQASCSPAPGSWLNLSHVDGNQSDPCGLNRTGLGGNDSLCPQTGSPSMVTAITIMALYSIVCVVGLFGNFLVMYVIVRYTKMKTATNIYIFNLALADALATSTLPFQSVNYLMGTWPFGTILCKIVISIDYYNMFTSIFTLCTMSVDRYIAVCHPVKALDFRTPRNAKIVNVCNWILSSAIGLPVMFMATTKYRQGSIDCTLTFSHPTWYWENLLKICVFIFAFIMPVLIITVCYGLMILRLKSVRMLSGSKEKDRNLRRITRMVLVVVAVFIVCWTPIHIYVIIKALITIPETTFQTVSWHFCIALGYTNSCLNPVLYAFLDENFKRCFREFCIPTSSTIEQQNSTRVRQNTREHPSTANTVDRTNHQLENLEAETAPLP
Procedure, shortened: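 Filtration radioligand binding on rat forebrain membrane preparations, read 1.5 h after dosing. Single-concentration 25 µM primary screen in duplicate, followed by singleton concentration series to 50 µM max for actives; DMSO baseline.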

[5] = biological target: rat Gamma-Aminobutyric Acid Type B Receptor (GABBR), Gabbr1 (gene 81657) (UniProt Q9Z0U4); assay: NVS_GPCR_rGABBR: NovaScreen (NVS) G Protein-Coupled Receptor Assay for rat Gamma-Aminobutyric Acid Type B Receptor (GABBR) (AID 2283301)
rat Gamma-Aminobutyric Acid Type B Receptor (GABBR), Gabbr1 (gene 81657), sequence (Q9Z0U4 whole entry, looked up): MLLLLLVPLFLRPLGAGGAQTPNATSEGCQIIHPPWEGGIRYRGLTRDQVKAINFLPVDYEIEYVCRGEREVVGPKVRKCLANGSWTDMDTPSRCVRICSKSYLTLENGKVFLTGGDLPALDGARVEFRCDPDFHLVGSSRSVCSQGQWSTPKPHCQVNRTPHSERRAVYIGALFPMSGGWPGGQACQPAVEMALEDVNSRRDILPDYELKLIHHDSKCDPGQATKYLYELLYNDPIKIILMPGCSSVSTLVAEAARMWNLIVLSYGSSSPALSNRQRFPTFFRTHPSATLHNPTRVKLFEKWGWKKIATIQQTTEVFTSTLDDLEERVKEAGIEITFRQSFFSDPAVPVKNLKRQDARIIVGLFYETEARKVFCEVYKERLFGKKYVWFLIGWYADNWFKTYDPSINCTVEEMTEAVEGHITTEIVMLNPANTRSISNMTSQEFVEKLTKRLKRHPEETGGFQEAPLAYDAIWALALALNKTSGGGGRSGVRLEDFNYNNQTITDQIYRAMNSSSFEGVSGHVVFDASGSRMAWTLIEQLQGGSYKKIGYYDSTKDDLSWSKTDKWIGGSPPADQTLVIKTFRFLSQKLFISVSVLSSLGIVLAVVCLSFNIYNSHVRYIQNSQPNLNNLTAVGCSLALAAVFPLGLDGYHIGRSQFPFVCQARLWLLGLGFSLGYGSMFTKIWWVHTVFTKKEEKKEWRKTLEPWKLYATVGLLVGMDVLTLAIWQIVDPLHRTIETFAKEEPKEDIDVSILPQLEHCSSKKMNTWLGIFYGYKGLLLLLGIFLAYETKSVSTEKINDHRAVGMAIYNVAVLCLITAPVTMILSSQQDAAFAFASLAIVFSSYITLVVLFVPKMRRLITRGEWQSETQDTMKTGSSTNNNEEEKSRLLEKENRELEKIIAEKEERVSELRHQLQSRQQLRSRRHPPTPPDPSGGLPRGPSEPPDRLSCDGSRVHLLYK
Procedure, shortened: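 Rat cortical membrane preparation, competitive radioligand binding for 1 h with filtration and scintillation readout. Actives from duplicate single-point 25 uM screening proceeded to concentration series with 50 uM top concentration.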

[6] = biological target: rat Neurokinin-3 Receptor (NK3), Tacr3 (gene 24808) (UniProt P16177); assay: NVS_GPCR_rNK3: NovaScreen (NVS) G Protein-Coupled Receptor Assay for rat Neurokinin-3 Receptor (NK3) (AID 2283310)
rat Neurokinin-3 Receptor (NK3), Tacr3 (gene 24808), sequence (P16177 whole entry, looked up): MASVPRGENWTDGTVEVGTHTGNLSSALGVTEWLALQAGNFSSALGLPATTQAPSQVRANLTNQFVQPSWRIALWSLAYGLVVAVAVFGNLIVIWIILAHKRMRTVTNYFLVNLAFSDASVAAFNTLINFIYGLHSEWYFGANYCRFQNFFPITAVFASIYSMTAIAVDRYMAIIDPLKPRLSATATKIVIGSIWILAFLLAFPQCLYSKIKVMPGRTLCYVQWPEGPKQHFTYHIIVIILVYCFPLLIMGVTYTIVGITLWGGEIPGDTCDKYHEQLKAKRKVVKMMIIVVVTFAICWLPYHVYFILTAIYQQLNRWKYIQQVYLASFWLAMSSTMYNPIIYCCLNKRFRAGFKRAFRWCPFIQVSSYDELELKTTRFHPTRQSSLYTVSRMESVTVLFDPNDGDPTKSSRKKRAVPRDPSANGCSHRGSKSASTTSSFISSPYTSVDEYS
Description: as §1, with “NVS_GPCR_rNK3” for “NVS_GPCR_rNK1”, “cortical” for “submaxillary gland”, “2 hours” for “1 hour”, “plate.NVS_GPCR_rNK3” for “plate.NVS_GPCR_rNK1”, “NVS_GPCR_rNK3,” for “NVS_GPCR_rNK1,”, “Tacr3.” for “Tacr1.”
Binding assays used specific radioligands (tritiated, iodinated) with non-radioactive competitive displacement ligands in agonist or antagonist protocols (as indicated) and various reference compounds and inhibitors to titrate specific binding to receptors and transporters. Most enzyme assays (CYPs, kinases, phosphatases, proteases, HDACs) used recombinant protein and specific substrates (fluorescence mostly, some colorimetric and radioactive) and inhibitors, followed by a biochemical separation of substrate and product. All assays for the biochemical HTS were initially run in duplicate at a single concentration (10 uM for CYP450 assays and 25 uM for all others). Assay-chemical combinations meeting a pre-defined threshold (e.g., 30% inhibition and other criteria defined below) were then run in singleton concentration-response format with maximum concentration of 20 uM for CYPs and 50 uM for all others. Each assay was run with positive and negative controls, and concurrent controls on every plate. The follow-up (secondary) screen tested active chemical-pairs in concentration series, as well as a few additional assays not tested in the primary screen, some selected negative inactives, and several cases re-run in the concentration series for confirmatory purposes.

[7] = biological target: Metabotropic glutamate receptor 1 (Rattus norvegicus) (UniProt P23385); assay: NVS_GPCR_rmMGluR1: NovaScreen (NVS) G Protein-Coupled Receptor Assay for rat Glutamate Metabotropic Receptor 1 (MGluR1) (AID 2283305)
Metabotropic glutamate receptor 1 (Rattus norvegicus), sequence (P23385 whole entry, looked up): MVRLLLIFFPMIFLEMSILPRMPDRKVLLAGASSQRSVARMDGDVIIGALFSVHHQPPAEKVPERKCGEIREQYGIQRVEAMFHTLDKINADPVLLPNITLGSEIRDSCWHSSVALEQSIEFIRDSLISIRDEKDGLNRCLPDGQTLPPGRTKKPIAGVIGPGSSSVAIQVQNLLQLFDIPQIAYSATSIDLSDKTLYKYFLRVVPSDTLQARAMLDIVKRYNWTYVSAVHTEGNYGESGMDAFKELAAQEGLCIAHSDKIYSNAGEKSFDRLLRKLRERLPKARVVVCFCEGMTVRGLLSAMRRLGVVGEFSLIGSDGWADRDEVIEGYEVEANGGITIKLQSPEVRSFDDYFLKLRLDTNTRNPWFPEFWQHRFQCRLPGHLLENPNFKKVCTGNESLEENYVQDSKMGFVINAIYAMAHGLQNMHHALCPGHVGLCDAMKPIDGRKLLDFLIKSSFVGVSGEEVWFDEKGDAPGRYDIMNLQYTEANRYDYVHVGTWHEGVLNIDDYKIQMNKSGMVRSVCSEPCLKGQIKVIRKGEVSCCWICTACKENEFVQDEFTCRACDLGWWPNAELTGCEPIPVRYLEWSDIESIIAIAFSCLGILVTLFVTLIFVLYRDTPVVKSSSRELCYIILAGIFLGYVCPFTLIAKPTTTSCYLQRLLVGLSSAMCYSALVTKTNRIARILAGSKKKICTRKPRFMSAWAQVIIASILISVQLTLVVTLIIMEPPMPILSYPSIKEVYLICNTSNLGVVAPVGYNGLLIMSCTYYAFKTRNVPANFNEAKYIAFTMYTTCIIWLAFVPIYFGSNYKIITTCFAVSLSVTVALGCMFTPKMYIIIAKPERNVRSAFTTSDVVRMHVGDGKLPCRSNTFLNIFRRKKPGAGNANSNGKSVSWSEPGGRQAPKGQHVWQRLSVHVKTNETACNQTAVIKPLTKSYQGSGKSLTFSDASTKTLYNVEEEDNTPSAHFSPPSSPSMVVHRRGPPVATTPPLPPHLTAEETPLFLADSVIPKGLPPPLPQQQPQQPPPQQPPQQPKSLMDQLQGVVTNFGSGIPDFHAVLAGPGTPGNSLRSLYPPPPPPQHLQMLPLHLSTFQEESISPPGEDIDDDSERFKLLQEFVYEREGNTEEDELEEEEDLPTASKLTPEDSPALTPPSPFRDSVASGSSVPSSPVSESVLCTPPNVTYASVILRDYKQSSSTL
Description: (§2) NVS_GPCR_rmMGluR1 is a biochemical, single-readout assay that uses extracted gene-proteins from Rat cerebellum in a tissue-based cell-free assay. Measurements were taken 1 hour after chemical dosing in a 96-well plate.NVS_GPCR_rmMGluR1 is one of one assay component(s) measured or calculated from the NVS_GPCR_rmMGluR1 assay. It is designed to make measurements of radioligand binding, a form of binding reporter, as detected with scintillation counting signals by Filter-based radiodetection technology.Data from the assay component NVS_GPCR_rmMGluR1 was analyzed into 1 assay endpoint. This assay endpoint, NVS_GPCR_rmMGluR1, was analyzed in the positive analysis fitting direction relative to DMSO as the negative control and baseline of activity. Using a type of binding reporter, loss-of-signal activity can be used to understand changes in the binding as they relate to the gene Grm1. Furthermore, this assay endpoint can be referred to as a primary readout, because the performed assay has only produced 1 assay endpoint. To generalize the intended target to other relatable targets, this assay endpoint is annotated to the gpcr intended target family, where the subfamily is metabotropic glutamate receptor. […]

[8] = biological target: rat Somatostatin Receptor (SST), Sstr1 (gene 25033) (UniProt P28646); assay: NVS_GPCR_rSST: NovaScreen (NVS) G Protein-Coupled Receptor Assay for rat Somatostatin Receptor (SST) (AID 2283314)
rat Somatostatin Receptor (SST), Sstr1 (gene 25033), sequence (P28646 whole entry, looked up): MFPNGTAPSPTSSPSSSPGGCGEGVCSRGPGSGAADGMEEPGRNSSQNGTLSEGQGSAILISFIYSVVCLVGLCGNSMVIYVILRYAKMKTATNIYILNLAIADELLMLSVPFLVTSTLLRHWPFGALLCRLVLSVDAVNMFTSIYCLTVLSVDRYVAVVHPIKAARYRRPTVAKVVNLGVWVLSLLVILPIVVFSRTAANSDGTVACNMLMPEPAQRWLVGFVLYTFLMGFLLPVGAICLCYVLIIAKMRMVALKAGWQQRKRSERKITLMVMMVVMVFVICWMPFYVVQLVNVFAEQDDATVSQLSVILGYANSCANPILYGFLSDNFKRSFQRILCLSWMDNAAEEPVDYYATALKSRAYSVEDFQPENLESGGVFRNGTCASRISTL
Procedure, shortened: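 Single-concentration duplicate screen (25 uM), then concentration-response up to 50 uM for chemicals passing a threshold such as 30% inhibition. Membranes came from rat forebrain. Binding was measured 1 h post-dose by filter radiodetection and scintillation, relative to DMSO.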

[9] = biological target: rat Glutamate Metabotropic Receptor 5 (MGluR5), Grm5 (gene 24418) (UniProt P31424); assay: NVS_GPCR_rmMGluR5: NovaScreen (NVS) G Protein-Coupled Receptor Assay for rat Glutamate Metabotropic Receptor 5 (MGluR5) (AID 2283307)
Description: as §2, with “NVS_GPCR_rmMGluR5” for “NVS_GPCR_rmMGluR1”, “whole brain” for “cerebellum”, “1.5 hours” for “1 hour”, “48-well plate.NVS_GPCR_rmMGluR5” for “96-well plate.NVS_GPCR_rmMGluR1”, “NVS_GPCR_rmMGluR5,” for “NVS_GPCR_rmMGluR1,”, “Grm5.” for “Grm1.”

Cc1nccn1-c1ccc(Sc2cccc(C3(C(N)=O)CCOCC3)c2)cc1
AC50 [1]: 11.1 µM (active) | AC50 [2]: 25 µM (active) | AC50 (Adra2b (gene 24174)): 8.46 µM (active) | AC50 [3]: 25 µM (active) | outcome [4]: inactive

COc1cc(C(C)C)c2c(c1)S(=O)(=O)N(COc1cc(=O)n3cccc(OCCN4CCCCC4)c3n1)C2=O
AC50 [1]: 4.16 µM (active) | AC50 (Adra2b (gene 24174)): 2.98 µM (active) | AC50 [4]: 8.62 µM (active)

CCCC(CCC)C(=O)O
outcome [5]: inactive

CCn1nc(C)c2c1C(=O)NCC(c1ccc(O)cc1)=N2
outcome [1]: inactive | outcome [3]: inactive | outcome [6]: inactive

OC(Cn1cncn1)(Cn1cncn1)c1ccc(F)cc1F
outcome [4]: inactive

CCCCCCCC/C=C\CCCCCCCC(=O)OC[C@@H](O)[C@H]1OC[C@H](O)[C@H]1O
outcome (Adra2b (gene 24174)): inactive

CCCCCCCCCC
outcome [5]: inactive | outcome [7]: inactive | outcome (Adra2b (gene 24174)): inactive | outcome [6]: inactive | AC50 [8]: 2.19 µM (active)

CCCOc1ccc(S(=O)(=O)N2CCN(CC)CC2)cc1-c1nc2c(CC)n(Cc3ccccn3)nc2c(=O)[nH]1
AC50 [3]: 12.6 µM (active)

c1ccc(C(O[C@@H]2CCCN(CCc3ccc4c(c3)OCO4)C2)c2ccccc2)cc1
AC50 [1]: 19.5 µM (active) | outcome [5]: inactive | AC50 (Adra2b (gene 24174)): 7.75 µM (active) | AC50 [4]: 6.18 µM (active) | AC50 [8]: 14.6 µM (active)

CCCCCCCCN(C)C
outcome [1]: inactive | outcome (Adra2b (gene 24174)): inactive

C=CCc1cc(S(=O)(=O)c2ccc(O)c(CC=C)c2)ccc1O
AC50 [4]: 16.1 µM (active)

CCCCCCCC1CCC(=O)O1 (stereo not given)
outcome [8]: inactive

CC[C@H](C)C(=O)O[C@H]1C[C@H](O)C=C2C=C[C@H](C)[C@H](CC[C@@H](O)C[C@@H](O)CC(=O)O)[C@H]21
outcome [9]: inactive

S=P(N1CC1)(N1CC1)N1CC1
outcome [1]: inactive

O=C(O)c1ccc2c(c1)nc(C(=O)NC1CCN(C3CC3)CC1)n2Cc1cc(-c2ccc(Cl)s2)on1
AC50 [1]: 3.26 µM (active) | AC50 (Adra2b (gene 24174)): 0.395 µM (active)

O=c1[nH]cnc2c1ncn2[C@H]1CC[C@@H](CO)O1
outcome [5]: inactive

OCC(CO)(CO)CO
outcome [6]: inactive

CCN(CC)C(=S)SSC(=S)N(CC)CC
AC50 [2]: 16.2 µM (active) | outcome [4]: inactive

CCCCN1C(=O)[C@@H]([C@H](O)C2CCCCC2)NC(=O)C12CCN(Cc1ccc(Oc3ccc(C(=O)O)cc3)cc1)CC2
AC50 [7]: 9.81 µM (active) | outcome [6]: inactive

NC(=O)N1c2ccccc2C=Cc2ccccc21
outcome [5]: inactive
